Screens: PubChem, National Center for Advancing Translational Sciences (NCATS)
Tau fluor counter – counter-screen for tau fibril formation inhibitors; tau K18 P301L Alexa594 fluorescence, heparin fibrillization; Potency, µM (highest dose often 57.7 µM), inactives show at the highest dose activity change, negative = decrease; actives 0.93% (n = 280,000); further: potency means the concentration at half of the fitted maximal effect; nearly all actives have a fitted effect of over 55% in size
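Human K18 P301L tau (15 uM unlabeled plus 0.24 uM Alexa 594-labeled, final) in 100 mM sodium acetate pH 7 was mixed with compound and 20 uM heparin and incubated 6 hr at 37 C.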
Tau ThT inhib – inhibitors of human tau fibril formation, thioflavin T binding | recombinant tau K18 P301L (four-repeat tau fragment), heparin-induced fibrillization, ThT fluorescence | actives 2.1% (n = 270,000) | P10636 | Potency, µM (series often up to 57.4 µM), without a hit: at the highest dose activity, negative = inhibition, hits mostly inhibitors; further: potency means the concentration at half of the fitted maximal effect; nearly all actives have a fitted effect of over 55% in size
Target sequence (P10636 561-689 P618L limits assumed): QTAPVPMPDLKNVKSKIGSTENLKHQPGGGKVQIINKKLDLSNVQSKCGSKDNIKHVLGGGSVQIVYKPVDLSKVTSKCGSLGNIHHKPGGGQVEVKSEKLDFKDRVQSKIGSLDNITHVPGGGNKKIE
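Aggregation was driven by heparin (20 uM final) acting on recombinant tau […] bearing P301L in 100 mM sodium acetate pH 7; fibrils were detected with Thioflavin T.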
Tau fibril FP – blocks human tau fibril formation measured by polarization | K18 P301L tau heparin fibrillization, Alexa594 FP, 6 h | Potency, µM (top dose mostly 57.7 µM), for the others: at the top dose activity, negative = inhibition, actives largely listed as inhibitors | actives 0.39% (n = 280,000); further: potency means the concentration at half of the fitted maximal effect; nearly all actives have a fitted effect of over 55% in size
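Human K18 P301L fragment (15 uM unlabeled plus 0.24 uM Alexa 594-labeled) in 100 mM sodium acetate pH 7 with compound, aggregation induced by 20 uM heparin for 6 hr at 37 C. ThT (30 uM) added for 1 hr, then Alexa 594 FP read.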
Coupling enz – counter-screen for Giardia aldolase inhibitors: coupling enzyme system; coupling enzyme system counterscreen, AmpLite Red fluorescence; activity change, negative = inhibition, % at 58.2 µM, hits read low; actives 0.67% (n = 290,000); AID 2472; in the data active means activity change below about -30%
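Counterscreen lacking aldolase: glyceraldehyde-3-phosphate coupling-enzyme reagent preincubated 10 min at RT with compound (at 57.5 uM final), then substrate/coupling system with AmpLite Red added; fluorescence read at 525/598 nm after 20 min RT.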
Starred values were filed as active, the others as inactive; ? = inconclusive; . = no result given; [ ] = remark or other dose. An excerpt weighted towards active compounds, which were near 2.7% of everything screened. Unless noted, the call rests on the fitted dose curve; in most records, active means well fitted curve in the direction sought with a large enough effect; inconclusive means small, poorly fitted or top-dose-only effect, or another doubt; inactive means no such curve, though single readings can be large; an effect the other way counts as inactive or inconclusive. On the % scale 0 is the no-effect control and ±100 the full control effect.

SMILES | Tau fluor counter | Tau ThT inhib | Tau fibril FP | Coupling enz
Cc1cc([N+](=O)[O-])ccc1N=Nc1c(N)[nH]n(-c2ccccc2)c1=O | ? | 16µM* | ? | 0
Clc1cnc(N/N=C/c2cccs2)c(Cl)c1 | -18% | ? | 2% | -2
CC(=O)c1c(C)[nH]c(C(=O)Nc2ccc(C)c(S(=O)(=O)N(C)C)c2)c1C | -3% | 1% | -12% | 0
O=C1CSC(=Nc2ccccc2)N1Cc1ccccc1 | -7% | -5% | 7% | 5
O=C(CC1Sc2ccc(C(F)(F)F)cc2NC1=O)Nc1ccc(Cl)c(C(F)(F)F)c1 (configuration not stated) | ? | -5% | 11µM* | .
COc1ccc2oc(=O)c(-c3csc(Nc4cccc(O)c4)n3)cc2c1 | 6.3µM*[quencher] | 13µM* | -4% | -1
Cc1cccc2cc(C#N)c(NCCNC(=O)COc3ccccc3)nc12 | 10% | 20% | -1% | -35*
COc1ccc(C(=O)COC(=O)c2ccc(OC)c(OC)c2)cc1OC | -6% | ? | -6% | -1
COCC1=C2c3ccccc3[C@@H]3CNC(=O)C3(C(=O)OC)C[C@@H]2n2c(=O)n(-c3ccccc3)c(=O)n2C1 (some centres not stated) | -2% | -4% | 2% | 1
CCn1c(=S)ccc2ccc(OC)cc21 | 0% | ? | -1% | 2
COc1ccc2nc(N=Nc3ccc(N(C)C)cc3)sc2c1 | ? | 0.89µM* | -13% | -2
Cc1oc2cc([N+](=O)[O-])c(O)c([N+](=O)[O-])c2c1C(=O)c1ccc(Cl)cc1 | -24% | 18µM* | 1% | 1
COc1cccc(NS(=O)(=O)c2ccc3[nH]cc(C(=O)N4CCCC4)c(=O)c3c2)c1 | -15% | -7% | -9% | .
CCOC(=O)c1sc(Nc2nc3c(OC)cccc3s2)cc1C | 8% | 5% | 6% | -10
Cc1cc(O)ccc1N/C=C1\CCCC1=O | -20% | 28µM* | ? | -44*
OC(c1nc2ccccc2[nH]1)C(O)c1nc2ccccc2[nH]1 (configuration not stated) | . | . | . | 0
Cc1cc(N=Nc2ccc(C)c(N=Nc3cc(C)c(N)cc3N)c2)c(N)cc1N | 16µM*[quencher] | 4µM* | -4% | -21
Cc1nc2cnc(N3CCOCC3)nc2n(C[C@H]2CCCO2)c1=O | . | . | . | 1
COc1cccc(C2=Nn3c(nnc3-c3ccccc3C)SC2)c1 | . | . | . | -32*
CN(C(=O)Nc1ccccc1)C1CCS(=O)(=O)C1 (configuration not stated) | 3% | -4% | 4% | 2
CCOc1ccc(CCNC(=O)CCCc2nnc3n(C)c(=O)c4sccc4n23)cc1OCC | -15% | -7% | -5% | .
CCn1c(SCC(=O)Nc2ccc(C)cc2Br)nnc1-c1nonc1NC(C)=O | -4% | -16% | 8% | .
CCN(CC)S(=O)(=O)c1ccc(/C=C/C(=O)Nc2cccc(F)c2)cc1 | ? | ? | 35µM* | -1
Cc1c(CCO)c(=O)[nH]n1S(=O)(=O)c1ccccc1 | 4% | 0% | 6% | 3
CC1=NN(c2ccccc2)C(=O)/C1=C\c1ccc(Br)s1 | ? | 13µM* | -1% | -8
SMILES | Tau fluor counter | Tau ThT inhib | Tau fibril FP | Coupling enz
COc1cccc(C(=O)Nn2cnnc2)c1OC | . | . | . | 0
O=C1NC(=S)S/C1=C/c1ccc(N2CCOCC2)o1 | -9% | -3% | 11% | -51*
COC(=O)Cn1nc(C)c2c(C)n(-c3ccccc3)nc2c1=O | 3% | 9% | 1% | .
COC(=O)C1=C(C)N(Cc2ccccc2)[C@]23O[C@](C(=O)OC)(C(=O)N2C1c1ccccc1)C(C(=O)OC)=C3C(=O)OC (some centres not stated) | -16%[11.6 µM] | -19%[11.5 µM] | -3%[11.6 µM] | 0
Cc1cccc(NC(=S)N=Nc2c(O)[nH]c3ccccc23)c1 | 14µM*[quencher] | 7.9µM* | -1% | 0
COc1ccc(Cl)cc1C(=O)Nc1cccnc1Cl | . | . | . | -3
O=C(N/N=C/c1c[nH]c2ccc(Br)cc12)c1ccn(Cc2ccc(Cl)cc2)n1 | 11µM*[quencher] | ? | 10% | -1
CCOc1ccc(C2C(C#N)=C(N)SC(N)=C2C#N)cc1OCC | ? | ? | -1% | -22
C[C@@](N)(C(=O)O)c1ccc(P(=O)(O)O)cc1 | -6% | -7% | -5% | 1
Cc1ccc(-c2cc(C(=O)NN3CCOCC3)c3cc(Br)ccc3n2)o1 | -5% | ? | -4% | -3
CCCCC1C(=O)N(c2ccccc2)N(c2ccc(O)cc2)C1=O (configuration not stated) | -25% | 16µM* | ? | -3
Cc1cc(Cl)ccc1NC(=O)Cn1nnc2sc(-c3ccccc3)cc2c1=O | -15% | -11% | -7% | .
CCC(C)NC(=O)c1ccc(Cn2c(=O)c3cccn3c3cccnc32)cc1 (configuration not stated) | -3% | 5% | -5% | .
CN(c1ccccc1)c1ccc(/C=C(\C#N)c2nnc3n2CCCCC3)cc1[N+](=O)[O-] | ? | 14µM* | 1% | 1
O=C(N=Nc1c(O)[nH]c2ccccc12)c1cc(-c2cccs2)[nH]n1 | ? | . | -6% | -17
COc1cccc(-n2sc3c(c2=S)-c2cc(OC)ccc2NC3(C)C)c1 | 13µM*[quencher] | -19% | 12% | 0
CCN1/C(=C/C=C/C=C/c2sc3ccccc3[n+]2CC)Sc2ccccc21 | 16µM*[quencher] | 4µM* | 18µM* | -8
CN(C)c1ccc(C(c2nnnn2C(C)(C)C)N2CCN(C(=O)c3ccco3)CC2)cc1 (configuration not stated) | ? | 16µM* | -14% | 0
CCOC(=O)c1sc(NC(=O)CSc2nc3c(cc2C#N)CCCCC3)c(C#N)c1C | -25% | -19% | ? | -2
CCc1ccc(NC(=O)c2ccc3c(=O)n4nc(Nc5ccccc5C)sc4nc3c2)cc1 | -14% | -6% | -18% | .
COC(=O)c1ccc(NC(=O)CSc2ncc3c(n2)-c2cc(Cl)ccc2N(Cc2ccccc2)S3(=O)=O)cc1 | ? | 8% | 16µM* | .
CNc1cc(N2CCN(S(=O)(=O)N(C)C)CC2)ccc1[N+](=O)[O-] | -2% | 16µM* | -2% | -2
CCOC(=O)C(CC)n1nnc2sc(-c3ccccc3)cc2c1=O (configuration not stated) | -25% | ? | 6% | .
O=C(Nc1ccc(Cl)c(Cl)c1)Nc1nnc(CSc2ccccc2)s1 | -29% | 8% | 3.5µM* | 1
CCOC(=O)c1c(S(=O)(=O)N2CCC(C(=O)NCc3ccc(F)cc3)CC2)c(C)n(C)c1C | -14% | -3% | -3% | .
COc1ccc2oc(-c3ccc(C)c(NC(=O)COc4cc(C)cc(C)c4)c3)nc2c1 | -11% | ? | -16% | .
CN(C)c1ccc(S(=O)(=O)NCC(=O)OCC(=O)Nc2cc(Cl)cc(Cl)c2)cc1[N+](=O)[O-] | ? | 28µM* | ? | -1
Cc1c(C(=O)Nc2ccccc2)cn2c(nc3ccccc32)c1C#N | 0% | -1% | -16% | 1
CN(/N=C/c1ccc(O)cc1O)c1nc(-c2ccccc2)cc(-c2ccccc2)n1 | 14µM*[quencher] | ? | ? | -3
Cc1ccc2oc(=O)c3cnn(CC(=O)N4CCN(c5ccc(F)cc5)CC4)c3c2c1 | -16% | ? | -14% | .
